# According to ChEMBL document CHEMBL4513146, “CO-ADD screening of Karazin Kharkiv National University (Ukraine) compounds”:
# Potency and affinity values are given separately.
# Tests used:
# Staphylococcus aureus = conditions: Concentration 32 ug.mL-1;; ASSAY_TEST Inhibition of Bacterial Growth; detection method Absorption (OD600); MEDIA CAMHB; plate type 384well; NBS; CORNING #3640; time 18 hr
# Escherichia coli = conditions: Concentration 32 ug.mL-1;; ASSAY_TEST Inhibition of Bacterial Growth; detection method Absorption (OD600); MEDIA CAMHB; plate type 384well; NBS; CORNING #3640; time 18 hr
SMILES,Inhibition (Staphylococcus aureus),Inhibition (Escherichia coli)
Cc1cc2nn(CC(=O)Nc3cc(F)ccc3C)c(=O)n2c(Nc2ccc(F)cc2)n1,4.25%,-5.18%
COc1ccc(Cl)cc1NC(=O)Cn1nc2c(Sc3ccc(C)cc3C)nccn2c1=O,-3.15%,-8.38%
COC(=O)c1cccc(NC(=O)Cn2nc3c(Sc4ccc(C)cc4C)nccn3c2=O)c1,10.39%,-5.72%
Cc1cc(C)cc(NC(=O)Cn2nc3c(Sc4cccc(C)c4)nc4ccccc4n3c2=O)c1,1.17%,2.96%
COc1cccc(Oc2nccn3c(=O)n(CC(=O)Nc4ccc(OC)c(Cl)c4)nc23)c1,8.12%,-5.35%
Cc1ccc(Oc2nc3ccccc3n3c(=O)n(CC(=O)Nc4ccc5c(c4)OCO5)nc23)cc1,1.4%,-7.69%
COc1ccc(-c2cc3c4nnc(CCC(=O)NCCc5ccccc5)n4ccn3n2)cc1,6.36%,2.69%
CSc1cccc(NC(=O)Cn2nc3c4c5c(sc4ncn3c2=O)CCCC5)c1,-8.02%,-9.58%
O=C(Cn1nc2n(Cc3ccc(F)cc3)c(=O)c3ccccc3n2c1=O)Nc1ccc2c(c1)OCO2,15.06%,-3.01%
CSc1ccc(CNC(=O)Cn2nc3c(N4CCOCC4)nccn3c2=O)cc1,19.42%,-0.45%
COc1ccc(NC(=O)Cn2nc3ccc(-c4ccccc4)nn3c2=O)cc1Cl,-3.72%,-7.68%
Cc1ccc(-c2cc3c4nn(CC(=O)Nc5cccc(Br)c5)c(=O)n4ccn3n2)cc1,8.15%,0.32%
